Consider 30 molecules from PubChem BioAssay (EPA / NIEHS).

Activity calls are given as the source filed them. How the source made its calls: active means hit-call score of the fitted dose curve at least 0.9, where 1 is the maximum; inactive means score below 0.9.

A short description of the assay: ATG_TAL_CIS: Attagene CIS-FACTORIAL HepG2 Assay for human TAL Basal Promoter (AID 2282966).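 Further: background control endpoint measuring basal TAL promoter reporter mRNA not a specific factor.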 The following applies: HepG2 Attagene cis-factorial TAL promoter reporter; actives raise or lower the signal. The method in brief: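 Human hepatoma HepG2 cells, transfected with promoter-regulated reporter units, were treated 24 h. Reporter transcript levels, measured through RT-PCR and capillary electrophoresis, were fitted for gain or loss relative to DMSO.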
With `CC1(C)O[C@@H]2C[C@H]3[C@@H]4CCC5=CC(=O)C=C[C@]5(C)[C@@]4(F)[C@@H](O)C[C@]3(C)[C@]2(C(=O)CO)O1`, the outcome was inactive.

`CCOc1ccc(N=Nc2ccc(C=Cc3ccc(N=Nc4ccc(OCC)cc4)cc3S(=O)(=O)O)c(S(=O)(=O)O)c2)cc1`: the outcome was inactive. Turning to `c1ccc(CN(Cc2ccccc2)Cc2ccccc2)cc1`, the result was inactive. With `CC(=O)CC(=O)Nc1ccccc1`, the molecule was called inactive.

Regarding `O=CCc1ccccc1`, the molecule was called inactive. The result for `C=C(C)[C@H]1CC=C(C)C(=O)C1` reads “inactive”. `CC(C)CCCCCCc1ccc(OCCOCCO)cc1`: the call was inactive.

For the molecule `CCc1cc(C(C)(C)C)c(O)c(C(C)(C)C)c1`, the call was inactive. `CC(=O)OCCCc1ccccc1`: the molecule was called inactive. Turning to `C=CC(C)(O)CCC=C(C)C` (stereo not given), the call was inactive. Turning to `Nc1c(Cl)cc(Cl)cc1[N+](=O)[O-]`, the result was inactive. Take `C[C@H](CCC(=O)NCC(=O)O)[C@H]1CC[C@H]2[C@@H]3[C@H](O)C[C@@H]4C[C@H](O)CC[C@]4(C)[C@H]3C[C@H](O)[C@]12C`: the call was inactive. As for `CCCOCCO`, the call was inactive. The result for `CN(C)C(=S)SC(=S)N(C)C` reads “inactive”. For the molecule `COC(=O)c1ccc(OC)cc1`, the molecule was called inactive. For `COC(C)(C)CCO`, the outcome was inactive. Regarding `CC(=O)O[C@@H]1CC2CCC1(C)C2(C)C` (stereo not given in full), the call was inactive. As for `C[C@H]1O[C@@H](O[C@H]2[C@@H](O)C[C@H](O[C@H]3[C@@H](O)C[C@H](O[C@H]4CC[C@@]5(C)[C@H](CC[C@@H]6[C@@H]5C[C@@H](O)[C@]5(C)[C@@H](C7=CC(=O)OC7)CC[C@]65O)C4)O[C@@H]3C)O[C@@H]2C)C[C@H](O)[C@@H]1O`, the call was inactive. On to `COCCOCCOCCO`, for which the call was inactive.

Turning to `COc1ccc(COC(C)=O)cc1`, the outcome was inactive. For the molecule `O=C(O)c1cc(C(=O)O)cc([N+](=O)[O-])c1`, the molecule was called inactive.

For the molecule `CC(C)Nc1nc(N)nc(Cl)n1`, the molecule was classed as inactive.

As to `C[C@@H]1CCN(C(=O)[C@H](CCCN=C(N)N)NS(=O)(=O)c2cccc3c2NC[C@H](C)C3)[C@@H](C(=O)O)C1`, the result was inactive.

Take `CCCCCCCC/C=C\CCCCCCCC(=O)OCC`: the call was inactive.

Consider `CCOC(=O)COC(=O)c1cc(Oc2ccc(C(F)(F)F)cc2Cl)ccc1[N+](=O)[O-]`, for which the molecule was called inactive. As to `O=C(O)c1cccnc1C(=O)O`, the molecule was classed as inactive. Then `O=C(Nc1ccc2c(O)c(N=Nc3ccc(N=Nc4ccc(S(=O)(=O)O)cc4)cc3)c(S(=O)(=O)O)cc2c1)c1ccccc1`, with “inactive”. Then `Cc1ncc([N+](=O)[O-])n1CCO`, with “inactive”. As for `CCOc1ccc(NC(=O)CC(C)=O)cc1`, the molecule was classed as inactive. On to `CC/C=C\CCOC(=O)CC`, for which the result was inactive.
